Consider eight compounds from PubChem BioAssay (NCATS).

Assay [1] addresses Lysosomal acid glucosylceramidase (Homo sapiens) (UniProt P04062). Kind of assay: Glucocerebrosidase-p2 (AID 348; in the data active = potency below about 10 µM; also: potency is read from the fitted curve at half-maximal effect). The note with it: purified GBA, blue fluorogenic substrate, 40 min. The gist of the method: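 Normal human glucocerebrosidase (0.2 nM) with blue fluorogenic substrate (80 uM final) in citrate/phosphate pH 5.9 with 10mM sodium taurocholate, 0.01% tween-20; 40 min RT, NaOH/glycine stop; fluorescence Ex 365/Em 440; AC50 from a titration from 0.6 nM upwards.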

A short description of assay [2]: AP1 Signaling Pathway (AID 357).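 Also: ME-180 reporter cells stimulated with EGF at its EC50 level; % is scaled to controls: 0 for no effect and ±100 for the full control effect.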 The note with it: ME-180 AP-1-bla reporter, EGF-induced, beta-lactamase ratio, 5 h; at 7.69 µM (top of the series) unless noted. Put shortly: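 Beta-lactamase reporter under AP-1 response element, ME-180 background. Stimulus: EC50 EGF. Compound exposure 5 h, 37 °C. Detection: CCF4, 2.5 h RT, 460/530 nm. Values: AC50 from titration.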

Assay [3] addresses Cytochrome P450 1A2 (Homo sapiens) (UniProt P05177). Put plainly: p450-cyp1a2 (AID 410; calls by dose curve; also: potency is read from the fitted curve at half-maximal effect;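 as to activity change, negative = inhibition: -100% = full effect of reference inhibitor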). Put shortly:
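Read-out is luminescence from luciferin produced by CYP1A2 demethylation of Luciferin-ME (100uM, at Km). Detection reagent stopped the 60 min NADPH-dependent reaction; signals were normalized to 57 uM furafylline.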

Assay [4] in a line: NFAT Signaling Pathway (AID 444).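 Also: carbachol stimulus at about its EC50 of 1 µM final; % is scaled to controls: 0 for no effect and ±100 for the full control effect.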 The note with it: Jurkat NFAT-bla M1, carbachol, beta-lactamase ratio, 5 h; at 7.69 µM (top of the series) unless noted. The gist of the method:
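Read-out: CCF4 FRET ratio (460 nm/530 nm) after 1 h RT dye loading, used for %activity and AC50 from titration series. Cells: Jurkat NFAT-β-lactamase/M1 line, treated with compound plus 1 uM carbachol for 5 h, 37 °C.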

Assay [5] is described as follows: Stat Signaling Pathway (AID 446).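 Also: ME-180 cervical cancer cells given 40 pM IL-6 alongside compound; SIE-controlled beta-lactamase reporter measured as 460/530 nm FRET emission ratio; % is scaled to controls: 0 for no effect and ±100 for the full control effect.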 The note with it: ME-180 (cervical carcinoma) SIE beta-lactamase reporter, IL-6 stimulated, 5 h; at 7.69 µM (top of the series) unless noted. Put shortly:
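Overnight-plated ME-180 cells bearing a STAT Inducible Element beta-lactamase reporter; 5 h co-exposure to compound and 40 pM IL-6; values normalized to 300 pM IL-6 and 125 nM JAK inhibitor controls.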

Assay [6] addresses Glucocorticoid receptor (Homo sapiens) (UniProt P04150). Kind of assay: GR-GFP Redistribution (AID 450;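 active = compounds whose dose series gives a full or clear partial fitted curve of increased nuclear translocation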; also: potency is read from the fitted curve at half-maximal effect). As to conditions: U2OS GR-GFP nuclear translocation, laser cytometry, 2 h.
For assay [7] the target is unchanged. Put plainly: GR-EFC Redistribution (AID 451; calls by dose curve; also: potency is read from the fitted curve at half-maximal effect). As to conditions: CHO-K1 GR-EFC translocation, beta-gal luminescence, 2 h. Put shortly:
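Translocation of GR-ED fusion to nuclear EA restores b-gal, read by luminescence after 1 h room-temperature detection. Engineered CHO-K1 biosensor cells, 1,000/well, exposed 2 h at 37 C to titrations up to 46 uM final.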

Assay [8] has as its target Mitogen-activated protein kinase 10 (Mus musculus) (UniProt Q61831). Kind of assay: JNK3 AlphaScreen Assay (AID 530).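 Also: kinase came from lysate of stimulated human HepG2 cells; signal reports phosphorylation of biotinylated GST-cJun 1-79 at Ser73 with 10 µM ATP; % is scaled to controls: 0 for no effect and ±100 for the full control effect.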 Put shortly:
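Kinase buffer: 20 mM Tris-HCl pH 7.6, 10 mM MgCl2, 1 mM DTT, 0.1 mM Na3VO4, 0.01% Tween-20; ATP 10 uM. Substrate biotin-GST-cJun(1-79), enzyme from activated HepG2 lysates. Detection by Ser73 phospho-antibody AlphaScreen.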
A general note: Alpha assays give light when donor and acceptor beads are brought close together.

Assay [9] has as its target 3',5'-cyclic-AMP phosphodiesterase 4B (Homo sapiens) (UniProt Q07343). Put plainly: qHTS Assay for Inhibitors of PDE-IV (AID 607; active = well fitted activation curve with a large enough effect in the main read-out, with a control signal flat, not every such curve was filed as active; also: potency is read from the fitted curve at half-maximal effect). The gist of the method: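 Live HEK293 cells with a modified cyclic nucleotide-gated (CNG) channel report intracellular cAMP via membrane-potential dye fluorescence (ex 535/em 590 nm). Endogenous PDE-IV was targeted. Compounds were tested at up to 22.9 uM final; RO 20-1724 100 uM served as control.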
(Quantitative high-throughput screening tests each substance at several concentrations.)

Assay [10] can be described thus: Primary qHTS for small molecule stabilizers of the endoplasmic reticulum resident proteome: Secreted ER Calcium Modulated Protein (SERCaMP) assay (AID 1508630; active = well fitted curve in the direction sought with a large enough effect; an effect the other way counts as inactive or inconclusive; also: % is scaled to controls: 0 for no effect and ±100 for the full control effect). The gist of the method: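 The SH-SY5Y reporter protocol was run at 3 concentrations up to 38.3 uM (primary) or 11 concentrations (follow-up): 16 h compound, 100 nM thapsigargin for 4 h, then extracellular luciferase luminescence.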

Assay [11] addresses Dual specificity protein kinase CLK4 (Homo sapiens) (UniProt Q9HAZ1). Kind of assay: qHTS Assay for Inhibitors of CDC-like Kinase 4 (ADP-FP Assay) (AID 1795; active = well fitted curve in the direction sought with a large enough effect; an effect the other way counts as inactive or inconclusive;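 also: recombinant human CLK4 phosphorylating RS repeat peptide at 1 µM ATP; % is scaled to controls: 0 for no effect and ±100 for the full control effect; nearly all actives have a fitted effect of over 60% in size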). The gist of the method:
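Inhibition of ADP formation by 6.25 nM Clk4 is measured using 1 uM ATP and 100 uM RS repeat peptide over one hour. Produced ADP displaces a fluorescent tracer from antibody, lowering polarization.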

For assay [12], the target named is Ubiquitin carboxyl-terminal hydrolase 1 (Homo sapiens) (UniProt O94782). Put plainly: Inhibitors of USP1/UAF1: Pilot qHTS (AID 504865; active = well fitted curve in the direction sought with a large enough effect; an effect the other way counts as inactive or inconclusive;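 also: rhodamine fluorescence freed from ubiquitin-rhodamine substrate followed over time; top concentration of the series differs between compounds; % is scaled to controls: 0 for no effect and ±100 for the full control effect; nearly all actives have a fitted effect of over 35% in size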). Put shortly: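 Kinetic fluorescence assay: 1nM USP1/UAF1, 15 min compound preincubation, then 150nM Ub-Rho; 480/540 nm.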
For assay [13], the target named is Cytochrome P450 3A4 (Homo sapiens) (UniProt P08684). Kind of assay: qHTS Assay for Activators of Cytochrome P450 3A4 (AID 885; active = well fitted curve in the direction sought with a large enough effect; an effect the other way counts as inactive or inconclusive; also: nearly all actives have a fitted effect of over 65% in size). Put shortly: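 Using 20nM recombinant human CYP3A4 in potassium phosphate (200mM), substrate Luciferin-PPXE at 25uM, luminescent luciferin detection followed a 60-min RT NADPH reaction; data scaled to 57 uM ketoconazole.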
A short description of assay [14]: Confirmation and Secondary Assay for Modulators of Hemoglobin Beta Chain Splicing at IVS2 654 locus (AID 910; active = well fitted curve in the direction sought with a large enough effect; an effect the other way counts as inactive or inconclusive;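 also: HeLa cells stably carrying EGFP split by mutant beta-globin IVS2-654 intron; per-well total GFP intensity by laser scanning cytometry after 2-day treatment; % of control where 0% means no effect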). The gist of the method: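 Readout: per-well total peak green fluorescence (488 nm ex, 500–520 nm em) from objects 5–250 µm, reflecting correct splicing of an EGFP-654 reporter. Compounds were applied for 2 days at 37 °C to overnight-plated HeLa EGFP-654 cells; controls were DMSO and 500 nM IVS2-654 PNA.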

Assay [15] can be described thus: Confirmation and Secondary Assay for Modulators of Hemoglobin Beta Chain Splicing at IVS2 705 locus (AID 930; active = well fitted curve in the direction sought with a large enough effect; an effect the other way counts as inactive or inconclusive;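 also: HeLa cells stably expressing the EGFP-705 splicing reporter; % of control where 0% means no effect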). The gist of the method: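 Fluorescence gain (488 nm laser, 500-520 nm PMT) reflects restored correct splicing of a mutant IVS2-705 intron inside EGFP in stably transfected HeLa cells after 2-day compound treatment.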
The target of assay [16] is Cytochrome P450 3A4 (Homo sapiens) (UniProt P08684). Put plainly: qHTS Assay for Inhibitors and Substrates of Cytochrome P450 3A4 (AID 884; active = well fitted curve in the direction sought with a large enough effect; an effect the other way counts as inactive or inconclusive; also: potency is read from the fitted curve at half-maximal effect; nearly all actives have a fitted effect of over 50% in size). Put shortly: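 Luminescent readout of luciferin produced by CYP3A4 (20 nM) dealkylation of Luciferin-PPXE, 25 uM (its KM). NADPH-driven reaction ran 60 min at RT after 10 min compound preincubation; data scaled to 57 uM ketoconazole as 100% inhibition.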

The target in assay [17] is Cytochrome P450 2C19 (Homo sapiens) (UniProt P33261). Kind of assay: qHTS Assay for Inhibitors and Substrates of Cytochrome P450 2C19 (AID 899; active = well fitted curve in the direction sought with a large enough effect; an effect the other way counts as inactive or inconclusive; also: potency is read from the fitted curve at half-maximal effect; nearly all actives have a fitted effect of over 60% in size). The gist of the method: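 Reactions contain 5nM enzyme, 10uM Luciferin-H EGE (KM) and 50mM KPO4; compound preincubates 10 min at 37C, NADPH regeneration starts turnover for 60 min. Luminescence after detection reagent gives activity.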

Structures are written as SMILES. A number with no mark means an inactive call. Results filed as inconclusive are left out. Active and inactive are the calls of the source. Unless noted, calls follow the shape of the dose curve; as a rule, active = well fitted curve in either direction with a large enough effect (not every such curve was filed as active); inconclusive = small, poorly fitted or top-dose-only effect, or another doubt; inactive = flat fitted curve, though single readings scatter.

Chain of Lysosomal acid glucosylceramidase (Homo sapiens) (P04062 whole entry, looked up): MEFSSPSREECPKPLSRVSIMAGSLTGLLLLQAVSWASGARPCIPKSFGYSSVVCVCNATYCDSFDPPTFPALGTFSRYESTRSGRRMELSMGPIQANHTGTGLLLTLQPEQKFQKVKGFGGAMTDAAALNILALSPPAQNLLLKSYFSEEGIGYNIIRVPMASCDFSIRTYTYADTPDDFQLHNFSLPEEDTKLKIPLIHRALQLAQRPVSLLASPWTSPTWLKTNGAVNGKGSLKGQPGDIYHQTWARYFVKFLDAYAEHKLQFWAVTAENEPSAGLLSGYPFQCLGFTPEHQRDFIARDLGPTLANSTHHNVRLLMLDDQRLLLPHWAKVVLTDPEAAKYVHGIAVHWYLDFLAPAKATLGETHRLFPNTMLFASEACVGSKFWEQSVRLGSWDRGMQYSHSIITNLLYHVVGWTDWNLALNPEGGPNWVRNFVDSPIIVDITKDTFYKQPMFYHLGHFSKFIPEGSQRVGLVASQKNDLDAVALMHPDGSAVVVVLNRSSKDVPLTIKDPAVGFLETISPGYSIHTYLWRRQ
Chain of Ubiquitin carboxyl-terminal hydrolase 1 (Homo sapiens) (O94782 whole entry, looked up): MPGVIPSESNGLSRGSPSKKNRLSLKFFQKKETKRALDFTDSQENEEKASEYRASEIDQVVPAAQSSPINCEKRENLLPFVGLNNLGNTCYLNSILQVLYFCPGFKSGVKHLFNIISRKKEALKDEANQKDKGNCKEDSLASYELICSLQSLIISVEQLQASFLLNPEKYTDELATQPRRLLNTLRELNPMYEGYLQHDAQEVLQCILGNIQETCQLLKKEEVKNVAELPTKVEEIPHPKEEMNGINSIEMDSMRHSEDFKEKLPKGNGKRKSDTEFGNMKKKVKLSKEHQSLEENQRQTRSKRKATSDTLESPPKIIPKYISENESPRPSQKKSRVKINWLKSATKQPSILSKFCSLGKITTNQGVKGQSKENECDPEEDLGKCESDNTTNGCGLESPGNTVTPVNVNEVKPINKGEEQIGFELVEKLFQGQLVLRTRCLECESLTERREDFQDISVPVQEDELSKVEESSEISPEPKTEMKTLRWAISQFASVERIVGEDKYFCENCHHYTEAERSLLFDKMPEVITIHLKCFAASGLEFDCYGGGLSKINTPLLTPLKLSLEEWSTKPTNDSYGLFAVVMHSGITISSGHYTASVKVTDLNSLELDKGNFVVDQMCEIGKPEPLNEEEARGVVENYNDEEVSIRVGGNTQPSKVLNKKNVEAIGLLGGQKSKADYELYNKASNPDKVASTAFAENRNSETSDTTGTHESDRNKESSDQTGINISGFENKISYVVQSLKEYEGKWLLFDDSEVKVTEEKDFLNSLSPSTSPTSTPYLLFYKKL
Chain of 3',5'-cyclic-AMP phosphodiesterase 4B (Homo sapiens) (Q07343 whole entry, looked up): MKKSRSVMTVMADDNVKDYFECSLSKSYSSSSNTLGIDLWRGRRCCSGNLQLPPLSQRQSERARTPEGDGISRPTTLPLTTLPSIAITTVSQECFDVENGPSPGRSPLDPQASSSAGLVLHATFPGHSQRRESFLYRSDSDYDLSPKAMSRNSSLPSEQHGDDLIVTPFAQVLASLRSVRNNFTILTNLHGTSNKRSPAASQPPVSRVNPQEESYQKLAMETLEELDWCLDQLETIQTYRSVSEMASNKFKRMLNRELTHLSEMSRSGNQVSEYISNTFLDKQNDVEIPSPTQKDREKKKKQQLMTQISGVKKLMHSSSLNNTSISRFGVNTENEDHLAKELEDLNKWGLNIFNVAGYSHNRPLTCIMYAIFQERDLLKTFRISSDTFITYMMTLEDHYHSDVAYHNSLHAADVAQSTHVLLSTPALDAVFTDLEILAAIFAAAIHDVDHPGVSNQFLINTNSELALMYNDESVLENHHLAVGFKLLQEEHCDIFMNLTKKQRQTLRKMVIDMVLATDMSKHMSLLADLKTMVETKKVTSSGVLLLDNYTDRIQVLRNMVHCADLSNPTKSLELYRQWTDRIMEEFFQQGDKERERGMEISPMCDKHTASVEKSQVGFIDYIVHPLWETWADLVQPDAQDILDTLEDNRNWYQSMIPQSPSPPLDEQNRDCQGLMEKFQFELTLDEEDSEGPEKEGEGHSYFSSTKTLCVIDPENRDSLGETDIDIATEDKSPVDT
Chain of Cytochrome P450 3A4 (Homo sapiens) (P08684 whole entry, looked up): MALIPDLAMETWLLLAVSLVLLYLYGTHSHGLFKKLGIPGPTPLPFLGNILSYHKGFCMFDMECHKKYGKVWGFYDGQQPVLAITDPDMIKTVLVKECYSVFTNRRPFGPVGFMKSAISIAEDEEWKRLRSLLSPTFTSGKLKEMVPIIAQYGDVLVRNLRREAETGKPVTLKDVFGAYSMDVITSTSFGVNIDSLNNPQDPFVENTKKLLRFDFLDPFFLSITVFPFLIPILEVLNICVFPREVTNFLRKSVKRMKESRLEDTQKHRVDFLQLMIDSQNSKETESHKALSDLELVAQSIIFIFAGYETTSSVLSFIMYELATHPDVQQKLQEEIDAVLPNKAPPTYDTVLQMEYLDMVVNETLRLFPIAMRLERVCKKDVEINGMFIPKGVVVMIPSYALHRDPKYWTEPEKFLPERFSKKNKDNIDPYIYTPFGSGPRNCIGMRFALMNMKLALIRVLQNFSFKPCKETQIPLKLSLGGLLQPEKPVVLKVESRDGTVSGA
Chain of Cytochrome P450 1A2 (Homo sapiens) (P05177 whole entry, looked up): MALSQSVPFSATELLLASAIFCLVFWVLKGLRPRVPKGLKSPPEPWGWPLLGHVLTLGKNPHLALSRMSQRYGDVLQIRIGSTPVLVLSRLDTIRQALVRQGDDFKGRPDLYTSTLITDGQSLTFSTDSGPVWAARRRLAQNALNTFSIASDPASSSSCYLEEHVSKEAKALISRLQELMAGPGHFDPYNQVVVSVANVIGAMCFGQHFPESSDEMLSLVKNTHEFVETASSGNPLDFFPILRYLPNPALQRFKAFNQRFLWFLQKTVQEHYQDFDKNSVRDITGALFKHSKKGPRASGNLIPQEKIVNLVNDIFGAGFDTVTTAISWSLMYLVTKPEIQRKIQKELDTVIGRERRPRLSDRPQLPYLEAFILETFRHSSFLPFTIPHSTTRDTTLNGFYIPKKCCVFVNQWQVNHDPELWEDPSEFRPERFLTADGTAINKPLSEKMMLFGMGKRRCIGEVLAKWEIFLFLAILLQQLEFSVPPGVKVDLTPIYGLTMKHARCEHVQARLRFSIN
Chain of Glucocorticoid receptor (Homo sapiens) (P04150 whole entry, looked up): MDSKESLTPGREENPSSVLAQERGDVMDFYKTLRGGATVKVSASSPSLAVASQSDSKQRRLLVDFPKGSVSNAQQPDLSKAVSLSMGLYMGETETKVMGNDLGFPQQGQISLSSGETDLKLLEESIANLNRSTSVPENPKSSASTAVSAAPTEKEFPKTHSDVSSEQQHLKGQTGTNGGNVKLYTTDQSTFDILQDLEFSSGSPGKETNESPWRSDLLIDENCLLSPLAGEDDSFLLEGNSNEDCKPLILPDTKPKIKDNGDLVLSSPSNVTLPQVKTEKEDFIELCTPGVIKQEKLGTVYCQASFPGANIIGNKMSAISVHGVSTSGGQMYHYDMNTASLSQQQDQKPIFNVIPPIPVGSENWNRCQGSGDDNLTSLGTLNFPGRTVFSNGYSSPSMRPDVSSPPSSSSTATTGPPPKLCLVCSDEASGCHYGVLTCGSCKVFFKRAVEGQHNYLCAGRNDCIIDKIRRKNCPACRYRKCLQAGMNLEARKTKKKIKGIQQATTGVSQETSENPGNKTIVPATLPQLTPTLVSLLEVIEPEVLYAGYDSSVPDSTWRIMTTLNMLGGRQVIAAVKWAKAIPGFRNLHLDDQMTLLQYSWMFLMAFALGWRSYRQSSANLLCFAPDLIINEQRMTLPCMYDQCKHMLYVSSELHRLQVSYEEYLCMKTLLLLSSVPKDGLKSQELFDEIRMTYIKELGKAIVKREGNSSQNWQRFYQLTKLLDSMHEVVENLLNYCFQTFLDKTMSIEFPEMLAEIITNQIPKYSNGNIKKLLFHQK
Chain of Dual specificity protein kinase CLK4 (Homo sapiens) (Q9HAZ1 whole entry, looked up): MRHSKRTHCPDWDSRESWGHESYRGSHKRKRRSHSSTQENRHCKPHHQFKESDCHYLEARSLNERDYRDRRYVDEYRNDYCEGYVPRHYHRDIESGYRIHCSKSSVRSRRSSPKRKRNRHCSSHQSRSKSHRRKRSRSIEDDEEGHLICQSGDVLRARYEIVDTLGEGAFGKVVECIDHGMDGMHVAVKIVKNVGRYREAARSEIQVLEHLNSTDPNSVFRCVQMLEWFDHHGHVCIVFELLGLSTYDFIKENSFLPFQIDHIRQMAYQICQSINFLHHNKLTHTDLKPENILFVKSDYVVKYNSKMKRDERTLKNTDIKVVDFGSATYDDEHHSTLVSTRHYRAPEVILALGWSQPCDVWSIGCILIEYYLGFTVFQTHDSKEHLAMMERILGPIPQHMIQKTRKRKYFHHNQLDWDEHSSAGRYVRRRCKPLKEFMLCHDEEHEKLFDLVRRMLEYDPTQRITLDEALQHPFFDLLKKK
Chain of Cytochrome P450 2C19 (Homo sapiens) (P33261 whole entry, looked up): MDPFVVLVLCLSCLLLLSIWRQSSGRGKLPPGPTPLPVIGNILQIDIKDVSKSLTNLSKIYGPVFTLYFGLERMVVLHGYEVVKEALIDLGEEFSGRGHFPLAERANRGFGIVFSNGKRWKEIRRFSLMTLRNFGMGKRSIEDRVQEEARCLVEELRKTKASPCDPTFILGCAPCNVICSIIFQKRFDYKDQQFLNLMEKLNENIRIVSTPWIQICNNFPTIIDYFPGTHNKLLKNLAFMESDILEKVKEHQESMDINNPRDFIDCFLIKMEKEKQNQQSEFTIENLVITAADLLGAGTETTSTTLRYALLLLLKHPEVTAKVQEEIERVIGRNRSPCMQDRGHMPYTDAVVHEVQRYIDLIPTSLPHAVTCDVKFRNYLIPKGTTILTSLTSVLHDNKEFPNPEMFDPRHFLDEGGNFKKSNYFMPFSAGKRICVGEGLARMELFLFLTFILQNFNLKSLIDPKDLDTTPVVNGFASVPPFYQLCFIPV

Consider `N#Cc1cccc(-c2nc3cnc(Nc4ccccc4)nc3n(C[C@H]3CCCO3)c2=O)c1`, for which the Potency in assay [1] was over 11.4 µM; in [3], 2 µM (active); in assay [6] it was over 9.22 µM; in assay [7] it was over 46 µM. The figures for the activity change, negative = inhibition in assay [2] and in [4] were -18.6% and -9.05%, respectively. The activity, negative = inhibition in [5] was -7.94%. The Potency entry in assay [8] and in [9] was “inactive” each time. Further, in assay [10], the outcome was inactive.

In the case of `COc1ccc(-c2nc3cnc(N4CCOCC4)nc3n(Cc3cccs3)c2=O)cc1`, the Potency was 2.51 µM (active) in [3], over 9.22 µM in [6], over 46 µM in assay [7] and 1.58 µM (active) in assay [9]. Besides, the activity change, negative = inhibition in assay [4] is -2.31%. Also, the Potency result in assay [8], in [11] and in assay [12] was “inactive” throughout. The result in [10] was inactive.

Turning to `COc1ccc(Oc2ncc3nc(C)c(=O)n(CCC#N)c3n2)cc1`, the Potency is over 11.4 µM in assay [1], 25.1 µM (active) in assay [3], over 9.22 µM in [6] and over 46 µM in assay [7]. Moreover, the activity change, negative = inhibition in assay [2] is -15.5%; in assay [4] it was 8.56%. The activity, negative = inhibition in assay [5] is -12.9%. Further, the Potency result in [8] and in [9] was “inactive” each time. Besides, the outcome in [10] was inactive.

As for `CN(C)C(=O)c1ccc(-c2cncnc2NCCN2CCOCC2)cc1`, the Potency was over 11.4 µM in assay [1], over 46 µM in assay [6] and over 46 µM in assay [7]. The activity change, negative = inhibition in assay [2] was -0.958%; in assay [4], -6.2%. The Potency result in assay [3], in assay [8], in assay [9], in assay [13], in assay [14] and in assay [12] was “inactive” throughout. Also, the activity, negative = inhibition in [5] is 0.853%. In addition, the call in assay [15] and in [10] was inactive.

For the compound `COc1ccc2[nH]cc(CCNc3ccnc(-c4ccoc4)n3)c2c1`, the Potency in assay [1] was over 11.4 µM; in assay [3], 0.501 µM (active); in assay [6] it was over 46 µM; in assay [7], over 46 µM; in assay [16], 3.16 µM (active); in [17] it was 0.501 µM (active). Besides, the activity change, negative = inhibition in [2] is -23%; in [4] it was -2.92%. In assay [5], the activity, negative = inhibition was -23.2%. Besides, the Potency result in assay [8], in assay [9], in assay [13] and in [12] was “inactive” throughout. For the same compound, the outcome in assay [10] was inactive.

With `COc1ccc(-c2nc3cnc(N4CCOCC4)nc3n(CCC#N)c2=O)cc1`, the Potency in assay [1] was over 11.4 µM; in [3] it was 3.16 µM (active); in assay [6], over 9.22 µM; in assay [7] it was over 46 µM. Further, the activity change, negative = inhibition in [2] is 3.37%; in assay [4] it was 2.6%. In addition, the activity, negative = inhibition in [5] is 16.9%. In addition, the Potency entry in assay [8] and in assay [9] was “inactive” each time. In assay [10], the outcome was inactive.

Regarding `NC[C@@H]1O[C@H](O[C@H]2[C@H](O)[C@H](O[C@H]3[C@@H](O)[C@H](N)C[C@H](N)[C@H]3O[C@H]3O[C@H](CN)[C@H](O)[C@H](O)[C@H]3N)O[C@@H]2CO)[C@@H](N)[C@@H](O)[C@@H]1O`, the result in assay [10] was inactive.

With `COc1cccc(Cn2c(=O)c(-c3ccccc3)nc3cnc(N(C)C)nc32)c1`, the Potency in [1] was over 11.4 µM; in assay [3], 10 µM (active); in assay [6] it was over 9.22 µM; in [7], over 46 µM; in [16], 6.31 µM (active). The activity change, negative = inhibition was 8.64% in assay [2] and -16.4% in assay [4]. Moreover, the activity, negative = inhibition in [5] was 11.4%. In assay [13], the Potency entry is “inactive”. Besides, the outcome in [10] was inactive.
